An excerpt weighted towards active compounds, which were near 3.5% of everything screened.
BoNT F protease = blocks Botulinum neurotoxin F light chain protease. Multiplex microsphere protease cleavage assay, flow cytometry. inhibition, % at 10 µM. actives 0.22% (n = 360,000). AID 588497; in the data active means inhibition above about 35%, passing the limit was not always enough; inconclusive means no clear call, values can overlap the other calls
Anthrax LF prot = blocks Bacillus anthracis lethal factor protease | inhibition, % at 10 µM | P15917 | actives 0.12% (n = 360,000) | multiplex microsphere protease cleavage assay, LF
Bead autofluor = counter-screen for toxin protease inhibitors: compound fluorescence. compound autofluorescence counterscreen, microsphere flow cytometry; stronger effect = higher value. fluorescence intensity (test concentration not listed). actives 3.1% (n = 360,000). AID 624483; in the data active means fluorescence intensity above about 16000; inconclusive means no clear call, values can overlap the other calls
BoNT-A LC inh2 = inhibitors of Botulinum neurotoxin A light chain protease; actives 0.17% (n = 360,000); AID 588499; inhibition, % at 10 µM; multiplex microsphere protease substrate cleavage, flow cytometry
Hits are given with their value; i = inactive; ? = inconclusive; ! = a repeat was not active. Unless noted, no stated cut-off is given here; in the data, active means inhibition above about 30%; inconclusive means no clear call, values can overlap the other calls; inactive means below that.

SMILES	BoNT F protease	Anthrax LF prot	Bead autofluor	BoNT-A LC inh2
Cc1noc(C)c1C(=O)OC(C(=O)NC1CCCC1)c1ccc(F)cc1 (stereo not given)	i	i	22114	i
COc1ccc(/C=C(/C#N)C(=O)NC2CCCCC2)cc1Br	36	i	i	i
C/C(=C\c1ccccc1)CN1CCN(c2ccccc2)CC1	i	i	21899	i
CC1CCN(S(=O)(=O)c2ccc3c(c2)CCN3C(=O)CCC(=O)O)CC1	i	i	21818	i
O=C(NCc1ccc2c(c1)OCO2)c1cc(-n2cnnc2)ccc1Cl	i	i	19482	i
CCOc1ccc(OCCNC2CCCC2)cc1	i	i	22478	?
COc1ccccc1S(=O)(=O)Cc1ccc(C(=O)NCc2ccc(C)cc2)o1	i	i	i	i
O=C(CCCl)N1CCCC2(CCCCC2)C1	i	i	i	i
Cc1nc2ncnn2c(N2CCN(C(c3ccccc3)c3ccccc3)CC2)c1C	i	i	18747	i
C#CCCc1cocc1/C=[N+](\[O-])c1ccc(C(=O)OCC)cc1	i	i	i	i
O=C(NCC1CCCO1)c1cccc(Br)c1 (stereo not given)	i	i	16290	?
CCOc1ccc(NC(=O)C(=O)NCCN2CCN(S(=O)(=O)c3ccccc3)CC2)cc1	i	i	i	i
Cc1ccc(N2C(=O)NC(=O)C3(Cc4ccccc4N4CCN(c5ccccc5)CC43)C2=O)cc1 (stereo not given)	i	i	19868	i
Nc1ncnc2c1ncn2[C@@H]1O[C@H](C(=O)N2CCN(Cc3ccccn3)CC2)[C@@H](O)[C@H]1O	i	i	i	i
CC(C)(C)S(=O)(=O)N1C[C@H]2CC/C=C\C/C(c3ccccc3)=C\2[C@@H]1CCO	i	i	i	i
Cc1ccc(NS(=O)(=O)c2ccc3[nH]c(=O)[nH]c3c2)c(C)c1	i	i	i	i
Cc1c(C(=O)N(C)C2CCCCC2)sc2ncnc(N3CCN(c4ccccc4)CC3)c12	i	i	i	i
CC(=O)c1cccc(NC(=O)NCc2cccnc2)c1	i	i	20530	i
O=c1[nH]c(Nc2ccc(F)cc2)cc2ccccc12	i	i	23479	?
COc1ccc(S(=O)(=O)Cc2ccc(C(=O)N3CCC4(CC3)OCCO4)o2)cc1	i	i	19527	i
CC1CCN(CC(=O)N2c3ccccc3CCc3ccccc32)CC1	i	i	16766	i
Cc1cccc(NC(=S)NCc2ccccc2Cl)c1C	37	i	i	i
C=C1CC(C)OC(c2ccccc2OCC(O)CN2CCCCC2)C1 (stereo not given)	i	i	21660	?
O=C(Cc1ccccc1)Nc1cccc(N2CCCC2)c1	i	i	22002	?
COc1ccc(CNC(=O)CCCn2nc(C)c3c(C)n(-c4ccc(C)cc4)nc3c2=O)cc1	i	i	i	i
SMILES	BoNT F protease	Anthrax LF prot	Bead autofluor	BoNT-A LC inh2
COCCCN1C(=O)N(c2ccc(F)cc2)C(=O)C1CC(=O)Nc1ccccc1 (stereo not given)	i	i	i	i
Cc1nc2ncnn2c(N2CCN(c3cccc(C(F)(F)F)c3)CC2)c1C	i	i	22031	i
O=C(Nc1ccc2c(c1)OCCO2)c1cc(-n2cnnc2)ccc1Cl	i	i	i	i
COc1ccc(CNS(=O)(=O)c2csc(C(N)=O)c2)cc1OC	i	i	i	i
NC(=O)C1CC2(C1)CC(C(N)=O)C2 (stereo not given)	i	i	i	i
Cc1ccc(NC2=NC(c3ccc(C)cc3)n3c(nc(C)cc3=O)N2)cc1 (stereo not given)	i	i	23058	i
COc1ccc(NC(=O)CSc2nc3ccsc3c(=O)n2CCC(=O)O)cc1	i	i	i	i
O=C(c1ccc(S(=O)(=O)NCc2ccco2)cc1)N1CCCC1	i	i	i	i
CCCCN(C(=O)c1sc2nc3n(c(=O)c2c1C)CCC3)c1c(N)n(CC(C)C)c(=O)[nH]c1=O	i	i	i	i
CC1(C)SC(C)(C)N(C=O)C1C(=O)O (stereo not given)	i	i	i	i
O=C(c1ccc2c(=O)n(Cc3ccccc3)c(=S)[nH]c2c1)N1CCOCC1	i	i	i	i
Cc1ccc(C(C(=O)NC2CCCCC2)N(C(=O)c2csnn2)C2CCCC2)o1 (stereo not given)	i	i	22165	i
Cc1ccc(S(=O)(=O)N2CCN(C(=O)COC(=O)COc3ccccc3C(C)C)CC2)c(C)c1	i	i	i	i
CC(=O)Nc1ccccc1C	i	i	i	i
CC(=O)N1C[C@H]2CON(C)[C@H]2C[C@H]1c1ccc(-c2cccnc2)cc1	i	i	i	i
O=C(CSc1nc2cc(Cl)ccc2c(=O)n1Cc1ccco1)Nc1ccc(S(=O)(=O)N2CCOCC2)cc1	i	i	i	i
COC(=O)[C@@]1(Cc2ccc(F)cc2)[C@H]2c3cc(C(=O)N4CCCC4)n(Cc4ccc(C)o4)c3C[C@H]2CN1C(=O)c1ccccc1	i	i	i	i
COc1nc(N(C#N)CC(N)=O)nc(N2CCCC2)n1	i	i	20491	i
CCOC(=O)c1c(CN2CCOCC2)n(C)c2cc(Br)c(O)c(CN(C)C)c12	i	i	21896!	?
CCOC(=O)N1CCN(Cc2nc(-c3cccc(C)c3)no2)CC1	i	i	22782	i
CNS(=O)(=O)c1ccc(CNC[C@H]2O[C@@H](n3cnc4c(=O)[nH]c(N)nc43)[C@H](O)[C@@H]2O)cc1	i	i	i	i
O=C(N1CCOCC1)N1CCCC(c2nc(-c3cccs3)no2)C1 (stereo not given)	i	i	20689	i
Oc1c(C=Nc2ccccc2Cl)[nH]c2ccccc12	i	i	i	i
CCOC(=O)CSc1nc2ccsc2c(=O)n1C1CCN(C(=O)OCC)CC1	i	i	i	i
CCOC(=O)Nc1ccc2c(C)cc(=O)oc2c1	i	i	16452	i
SMILES	BoNT F protease	Anthrax LF prot	Bead autofluor	BoNT-A LC inh2
COc1ccc(N2CCN(Cc3nc4ccsc4c(=O)[nH]3)CC2)cc1	i	i	20654	i
CC(C)(C)OC(=O)NC(CCCCNC=O)C(=O)O (stereo not given)	i	i	23419	i
CC(=O)Nc1sc2c(c1CN1CCN(c3ccccn3)CC1)CCCC2	i	i	22350	i
C/C(CCC1CC(C)OC1=O)=N\NC(N)=S (stereo not given)	i	i	i	i
NS(=O)(=O)c1ccc(CCNC(=O)c2ccccc2-c2ccccc2)cc1	i	i	i	i
CCCC(=O)Nc1ccc(C(=O)NCC2CCCO2)cc1 (stereo not given)	i	i	24245	i
O=C(NCc1cccc(F)c1)c1cccc2c1C(=O)c1ccc(N3CCC(Cc4ccccc4)CC3)cc1S2(=O)=O	i	i	i	i
O=C(O)c1cccc(-n2cccc2/C=C2\NC(=O)N(Cc3ccc(F)cc3)C2=O)c1	i	i	i	i
COc1cc(OC)c2c(-c3cccc(-c4ccc(F)c(Cl)c4)c3)cc(=O)oc2c1	i	i	i	i
CN(C(=O)CSc1nc(-c2ccccc2)cn1N)C(c1ccccc1)c1ccccc1	i	i	24699	i
COc1cccc(NC(=S)NCc2ccc3c(c2)cc(C)n3C)c1	i	i	i	54
O=C(CSC(=S)N1CCCC1)Nc1ccc(Br)cc1Cl	35	i	?	i
Cc1ccc2c(c1)N(CCC(=O)NCCN1CCOCC1)C(=O)CO2	i	i	20041	i
O=C(Cn1nc(Cl)nc1Cl)c1cc2ccccc2oc1=O	i	i	16246	i

From PubChem BioAssay
